Experimental data from PubChem BioAssay AID1159580 (chemical genetic matrix, 2015).
Out of some 5,500 compounds screened, about 2,000 (36%) were called active. Inconclusive results (about 18%) are left out. Rule as the data show it: active = normalized growth mostly below about 0.91 (no sharp cut-off); inconclusive = no clear call, values can overlap the other calls; inactive = mostly above about 0.92. The list shows a part of the results.

Assay: chemical genetic growth profiling, strain panel (AID 1159580);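 also: tested at 20 µM; growth read once vehicle control cultures reached saturation at 30 °C; 1 = growth at the plate median or of vehicle wells; lower values mean less growth of the strain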
Details: S. cerevisiae deletion strains, growth OD

Measured: normalized growth

COc1ccc(CN(CCN(C)C)c2ncccn2)cc1
inactive: locus YAL021C, strain ccr4, stronger effect = lower value 1.01 | locus YAL026C, strain drs2, stronger effect = lower value 1.04 | locus YAL030W, strain snc1, stronger effect = lower value 0.997 | locus YBL061C, strain skt5, stronger effect = lower value 1.01 | locus YBR009C, strain hhf1, stronger effect = lower value 1.01 | locus YBR023C, strain chs3, stronger effect = lower value 1.01 | locus YBR171W, strain sec66, stronger effect = lower value 1.01 | locus YBR231C, strain swc5, stronger effect = lower value 1.04 | locus YBR279W, strain paf1, stronger effect = lower value 1.01 | locus YCL011C, strain gbp2, stronger effect = lower value 1.01 | locus YCL016C, strain dcc1, stronger effect = lower value 1.01 | locus YCL061C, strain MRC1, stronger effect = lower value 1.02 | locus YCL069W, strain vba3, stronger effect = lower value 1.01 | locus YCR088W, strain abp1, stronger effect = lower value 1.01 | locus YDL005C, strain med2, stronger effect = lower value 1.01 | locus YDL040C, strain nat1, stronger effect = lower value 1.02 | locus YDR001C, strain nth1, stronger effect = lower value 1.02 | locus YDR069C, strain doa4, stronger effect = lower value 1 | locus YDR137W, strain rgp1, stronger effect = lower value 1.01 | locus YDR159W, strain sac3, stronger effect = lower value 0.992 | locus YDR195W, strain ref2 1 | locus YDR297W, strain sur2, stronger effect = lower value 1.02 | locus YDR334W, strain swr1, stronger effect = lower value 0.998 | locus YDR335W, strain msn5, stronger effect = lower value 1.01 | locus YDR392W, strain spt3, stronger effect = lower value 1.03 | locus YEL003W, strain gim4, stronger effect = lower value 1.01 | locus YEL037C, strain rad23, stronger effect = lower value 1.01 | locus YEL061C, strain CIN8 (second series), stronger effect = lower value 1 | locus YER015W, strain faa2, stronger effect = lower value 1.02 | locus YER016W, strain bim1, stronger effect = lower value 1.02 | locus YER111C, strain swi4, stronger effect = lower value 1.02 | locus YER155C, strain BEM2 (second series), stronger effect = lower value 1.05 | locus YFR010W, strain ubp6, stronger effect = lower value 1.01 | locus YGL167C, strain pmr1, stronger effect = lower value 1.02 | locus YGL173C, strain kem1, stronger effect = lower value 1.03 | locus YGL227W, strain vid30, stronger effect = lower value 1.01 | locus YGL240W, strain doc1, stronger effect = lower value 1.01 | locus YGL253W, strain hxk2, stronger effect = lower value 1.02 | locus YHR013C, strain ard1, stronger effect = lower value 1.01 | locus YHR027C, strain rpn1, stronger effect = lower value 1.01 | locus YHR030C, strain SLT2, stronger effect = lower value 1 | locus YHR079C, strain IRE1, stronger effect = lower value 1 | locus YHR142W, strain chs7, stronger effect = lower value 1.04 | locus YJL092W, strain hpr5, stronger effect = lower value 1.03 | locus YJL095W, strain BCK1 (second series), stronger effect = lower value 1.01 | locus YJL095W, strain BCK1, stronger effect = lower value 1 | locus YJL115W, strain asf1, stronger effect = lower value 1.01 | locus YJL129C, strain trk1, stronger effect = lower value 1.01 | locus YJL154C, strain vps35, stronger effect = lower value 1.01 | locus YJL164C, strain tpk1, stronger effect = lower value 1.02 | locus YJL166W, strain qcr8, stronger effect = lower value 0.995 | locus YJR066W, strain TOR1, stronger effect = lower value 0.954 | locus YKL160W, strain elf1, stronger effect = lower value 1.02 | locus YKR026C, strain gcn3, stronger effect = lower value 1 | locus YKR091W, strain srl3, stronger effect = lower value 1 | locus YLL001W, strain dnm1, stronger effect = lower value 1.01 | locus YLL026W, stronger effect = lower value 1 | locus YLL041C, strain sdh2, stronger effect = lower value 0.995 | locus YLR027C, strain aat2, stronger effect = lower value 1.01 | locus YLR113W, strain HOG1, stronger effect = lower value 1 | locus YLR221C, strain rsa3, stronger effect = lower value 0.998 | locus YLR258W, strain gsy2, stronger effect = lower value 1.03 | locus YLR262C, strain YPT6 (second series), stronger effect = lower value 1.01 | locus YLR320W, strain mms22, stronger effect = lower value 1.01 | locus YLR342W, strain FKS1, stronger effect = lower value 1.02 | locus YLR357W, strain rsc2, stronger effect = lower value 1.01 | locus YLR370C, strain arc18, stronger effect = lower value 1.03 | locus YLR384C, strain iki3, stronger effect = lower value 1.02 | locus YML120C, strain ndi1, stronger effect = lower value 1.01 | locus YMR058W, strain fet3, stronger effect = lower value 1.03 | locus YMR125W, strain sto1, stronger effect = lower value 1.01 | locus YMR129W, stronger effect = lower value 1.02 | locus YMR205C, strain PFK2, stronger effect = lower value 1.02 | locus YMR231W, strain pep5, stronger effect = lower value 1.02 | locus YNL071W, strain lat1, stronger effect = lower value 1.02 | locus YNL183C, strain NPR1, stronger effect = lower value 0.943 | locus YNL209W, strain ssb2, stronger effect = lower value 1.03 | locus YNL248C, strain rpa49, stronger effect = lower value 1.03 | locus YNL322C, strain KRE1 (second series), stronger effect = lower value 1.02 | locus YNR049C, strain mso1, stronger effect = lower value 1.01 | locus YOR001W, strain rrp6, stronger effect = lower value 1.01 | locus YOR070C, strain gyp1, stronger effect = lower value 1.02 | locus YOR080W, strain dia2, stronger effect = lower value 1.01 | locus YOR083W, strain WHI5, stronger effect = lower value 0.981 | locus YOR106W, strain vam3, stronger effect = lower value 1.02 | locus YOR231W, strain MKK1, stronger effect = lower value 0.99 | locus YOR265W, strain rbl2, stronger effect = lower value 1.02 | locus YOR270C, strain vph1, stronger effect = lower value 1.03 | locus YOR290C, strain snf2, stronger effect = lower value 1.02 | locus YPL051W, strain arl3, stronger effect = lower value 1.02 | locus YPL078C, strain atp4, stronger effect = lower value 1.02 | locus YPL106C, strain sse1, stronger effect = lower value 0.994 | locus YPL240C, strain hsp82, stronger effect = lower value 0.999 | locus YPL256C, strain CLN2, stronger effect = lower value 0.991
